Fluor 339 460: intrinsic fluorescence of library compounds, ex339/em460 – biochemical, MLSMR library, data from DPM-DC assay, artefact control, profiling panel | compound autofluorescence, ex339/em460 nm, NADH buffer; active compounds read high; 1 = no-compound wells, NADH background | fluorescence fold increase at 10 µM | 65,000 tested, 5.5% active;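 active means at 10 µM, mean starting fluorescence two-fold or more over control wells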;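 further: signal is the first read of a kinetic run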
MK inhibit: inhibitors of Streptococcus pneumoniae mevalonate kinase. 65,000 tested, 0.48% active. purified MK, PK/LDH-coupled NADH absorbance 340 nm. inhibition, % at 10 µM;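 active means ranked among the strongest by inhibition in the single 10 µM screen, a fixed top-ranked set picked for dose follow-up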
Spn PMK inh: inhibitors of Streptococcus pneumoniae phosphomevalonate kinase | purified PMK, PK/LDH-coupled NADH absorbance 340 nm | inhibition, % at 10 µM | 65,000 tested, 0.49% active;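 active means top-ranked compounds by inhibition in the single 10 µM screen, taking a fixed number of the strongest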
NADH enzymes: inhibition of NAD/NADH coupling enzymes, library profiling. AID 774. coupled PK/LDH NADH assays, four targets. 65,000 tested, 0.02% active. IC50, µM (doses to about 10 µM);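 active means single-dose screening hits from any of four coupled enzyme assays that gave an IC50 when retested across doses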;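 further: the DPM-DC format reads NADH fluorescence rather than 340 nm absorbance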
Spn DPM-DC inh: S. pneumoniae DPM-DC inhibition. 65,000 tested, 0.49% active. AID 556. calls only at 10 µM. purified DPM-DC, PK/LDH coupled NADH fluorescence;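 active means the 320 compounds with the highest percent inhibition in the single-dose primary screen, excluding strongly autofluorescent ones, cut at about 32% in these data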;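 further: kinetic rate of NADH fluorescence loss reporting ADP formed by the decarboxylase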
Abs 340nm: compound absorbs light at 340 nm; compound absorbance at 340 nm, fold over control; fold change at 10 µM; 65,000 tested, under 10 active; AID 708;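 active means at 10 µM dose, initial 340 nm absorbance at least 2 fold that of control wells; inactive means change under 2 fold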;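 further: initial absorbance extrapolated from kinetic A340 decline of NADH oxidation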
Each line names hits and unclear results; the compound was inactive in the other large screens. An excerpt weighted towards active compounds, which were near 6.5% of everything screened.

CON(C)c1nc(OCCNC(=O)COc2ccc(Cl)cc2C)nc(N(C)C)n1	none
Cc1cc(C)c2nc(-c3ccccn3)cc(C(=O)NCc3ccco3)c2c1	Fluor 339 460 3.6 (not shown: Spn DPM-DC inh)
Cn1cc(CN2CCN(c3ccccc3)CC2)c2ccccc21	none
CC1(C)CC(=O)C2=C(C1)Oc1nc3ccccc3cc1C2C(C#N)C#N (stereo unspecified)	none
CCOC(=O)N1CCN(C(=O)C2CCCN(S(C)(=O)=O)C2)CC1 (stereo unspecified)	none
CC(C)NC(=O)CN1CCN(c2ncccn2)CC1	none
CCCc1cc(=O)oc2cc(OCC(=O)N(C)C)c(Cl)cc12	none
COC(=O)c1ccccc1NC(=O)C1CCCN(S(=O)(=O)c2ccc(OC)cc2)C1 (stereo unspecified)	none
CCOC(=O)CNc1c(-c2ccc(O)cc2)nc2ccccn12	Fluor 339 460 3.7 (not shown: Spn DPM-DC inh)
COC(=O)c1[nH]c2cccc(OC)c2c1NC(=O)CN1CCC(C(N)=O)(N2CCCCC2)CC1	Fluor 339 460 3.7 (not shown: Spn DPM-DC inh)
Cn1c(=O)[nH]c(=O)c2c1nc(N1CCCCC1)n2CCCSc1nc2ccccc2s1	none
Cn1cnc2c(sc3nc(N4CCOCC4)c4c(c32)CC(C)(C)OC4)c1=O	none (not shown: Spn DPM-DC inh)
Cc1nc(N2CCOCC2)c(C#N)c2c1COC(C)(C)C2	Fluor 339 460 2.3 (not shown: Spn DPM-DC inh)
COCCn1c(C)cc(C(=O)COc2nc3ccccc3nc2C)c1C	Spn DPM-DC inh active
c1ccc2sc(SCc3ccc(-c4nnco4)cc3)nc2c1	Spn PMK inh 30
COc1ccccc1NC(=O)CSc1nnc(C)n1Cc1ccccc1	none
O=C(Cc1cccs1)NCCn1ccc2ccccc21	none
O=C(c1cc2nc(-c3ccco3)cc(C(F)(F)F)n2n1)N1CCN(c2ccccc2)CC1	none
COc1ccc(-n2nnc3c(SCC(=O)N4CCN(c5ccccc5)CC4)ncnc32)cc1	none
CCOc1ccc(Nc2cc(C)nc3nc(C)nn23)cc1	none
COc1ccccc1-c1cc(C(F)(F)F)nc(S(=O)(=O)CCCC(=O)N2CCCCC2C)n1 (stereo unspecified)	Fluor 339 460 3.4 (not shown: Spn DPM-DC inh)
Nc1cnn(C2CCCO2)c(=O)n1 (stereo unspecified)	none
Cn1c(=O)n(C/C=C/c2ccccc2)c(=O)c2c1nc1n2CCCN1c1ccc(F)cc1	none
Cc1oc2c(CN3CCOCC3)c(O)ccc2c(=O)c1-c1ccc(Br)cc1	Fluor 339 460 3.1 (not shown: Spn DPM-DC inh)
COc1cc(OC)c(-c2nn3c(-c4cccnc4)nnc3s2)cc1OC	Fluor 339 460 3.9 (not shown: Spn DPM-DC inh)
CN1CCN(C(=O)Cn2c(=O)oc3cc(S(=O)(=O)NCc4ccccc4)ccc32)CC1	none
O=C(NCC1COc2ccccc2O1)c1c[nH]c2ccc(S(=O)(=O)N3CCOCC3)cc2c1=O (stereo unspecified)	Fluor 339 460 2.83
COc1cccc(C(=O)N(Cc2ccc(N(C)C)cc2)C2CCS(=O)(=O)C2)c1 (stereo unspecified)	none
Cc1cc2n(n1)C(c1ccccc1Cl)Nc1ccccc1-2 (stereo unspecified)	none
CCOC(=O)C1=C(C)NC(=O)NC1/C(C)=C/c1ccccc1 (stereo unspecified)	Spn PMK inh 38
CCOCCCn1c(=NC(C)=O)c(C(=O)OCC)cc2c(=O)n3ccccc3nc21	Fluor 339 460 2.9 (not shown: Spn DPM-DC inh)
C=CCNC(=O)C(C#N)c1nc2ccccc2nc1N1CCCCCC1 (stereo unspecified)	Fluor 339 460 2.3 (not shown: Spn DPM-DC inh)
CCOc1ccc(-c2cc(C(=O)NCCCN3CCN(CC)CC3)c3ccccc3n2)cc1	Fluor 339 460 5.2 (not shown: Spn DPM-DC inh)
CN(C)c1ccc(-c2nnc(-c3ccc(S(=O)(=O)C(F)F)cc3)o2)cc1	none
CN1C(=O)C(C(=O)NC(C)(C)C)C2c3ccccc3OC13CCCCC23 (stereo unspecified)	none
CCOC(=O)c1[nH]c2ccc(F)cc2c1NC(=O)CN1CCN(C/C=C/c2ccccc2)CC1	Fluor 339 460 2.62
CCOC(=O)c1ccc2[nH]c(C)c(CCC(C)=O)c(=O)c2c1	Fluor 339 460 2.1 (not shown: Spn DPM-DC inh)
Cc1ccccc1-n1c(SCc2cc(=O)n3ccccc3n2)nc2[nH]ncc2c1=O	Fluor 339 460 2.2
CCCOC(=O)CSC1=C(C#N)C(c2ccccc2OC)C(C#N)C(=O)N1 (stereo unspecified)	none
CC1(C)Cc2nc(N3CCOCC3)c(C#N)cc2CO1	Fluor 339 460 3.7 (not shown: Spn DPM-DC inh)
